Results from PubChem BioAssay (EPA / NIEHS).
Records with an inconclusive call do not appear. The source made the active and inactive calls. Rule for the calls: active = hit-call score of the fitted dose curve at least 0.9, where 1 is the maximum; inconclusive = response in the unintended direction; inactive = score below 0.9.

The compounds below were run against sheep Cyclooxygenase-1 (Cox1), PTGS1 (gene 443551) (UniProt P05979) (assay: NVS_ENZ_oCOX1: NovaScreen (NVS) Enzymatic Assay for sheep Cyclooxygenase-1 (Cox1) (AID 2283239);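 note: actives reduce cyclooxygenase activity so potencies are for inhibitors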).
Sequence of sheep Cyclooxygenase-1 (Cox1), PTGS1 (gene 443551) (P05979 whole entry, looked up): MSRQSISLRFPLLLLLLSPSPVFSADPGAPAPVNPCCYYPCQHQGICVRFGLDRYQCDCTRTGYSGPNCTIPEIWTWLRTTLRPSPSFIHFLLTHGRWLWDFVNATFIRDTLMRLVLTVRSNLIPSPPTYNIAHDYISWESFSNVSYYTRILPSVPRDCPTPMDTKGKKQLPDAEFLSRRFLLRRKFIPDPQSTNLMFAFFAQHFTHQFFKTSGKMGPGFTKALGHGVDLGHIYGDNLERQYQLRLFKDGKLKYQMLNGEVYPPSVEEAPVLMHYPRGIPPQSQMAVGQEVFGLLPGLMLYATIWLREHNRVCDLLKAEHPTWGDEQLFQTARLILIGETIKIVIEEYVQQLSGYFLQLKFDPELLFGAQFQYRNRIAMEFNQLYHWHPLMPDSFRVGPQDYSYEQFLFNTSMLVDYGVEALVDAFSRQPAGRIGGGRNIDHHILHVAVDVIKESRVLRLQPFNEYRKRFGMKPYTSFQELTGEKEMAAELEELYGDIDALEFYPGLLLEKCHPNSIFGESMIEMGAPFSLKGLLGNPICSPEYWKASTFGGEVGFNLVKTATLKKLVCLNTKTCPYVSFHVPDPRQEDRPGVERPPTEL
Method in brief: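 COX1 from ovine seminal vesicles, activity read colorimetrically about 0.66 h after dosing. Primary screen in duplicate at 25 uM; actives retested in concentration series; loss of signal fitted versus DMSO.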

Row | Compound | outcome | AC50
1 | CC(C)(C)c1ccccc1O | inactive | 
2 | CN(C)CCN(C)C | inactive | 
3 | O=C(O)COc1cc(Cl)c(Cl)cc1Cl | inactive | 
4 | Nc1ncn[nH]1 | inactive | 
5 | COc1ccc(N)cc1 |  | 26 µM (active)
6 | [Cl][Sn]([c]1ccccc1)([c]1ccccc1)[c]1ccccc1 | inactive | 
7 | N#CCCC(Br)(C#N)CBr (stereo unspecified) |  | 4.04 µM (active)
8 | c1ccc2sc(SNC3CCCCC3)nc2c1 | inactive | 

What follows are compounds tested on rat Monoamine Oxidase, MAO-A, Central (MAOAC), gene 29253 (assay: NVS_ENZ_rMAOAC: NovaScreen (NVS) Enzymatic Assay for rat Monoamine Oxidase, MAO-A, Central (MAOAC) (AID 2283243);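 note: potency refers to inhibition seen as signal drop below DMSO baseline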).
Method in brief: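 Lysate-based radiometric enzyme assay using rat brain tissue; 1.5 h treatment; 25 uM single-point duplicate screen, concentration-response follow-up; loss of signal versus DMSO.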

Row | Compound | outcome | AC50
9 | Oc1c(Cl)cc(Cl)cc1Cl | inactive | 
10 | Oc1cccc(-c2ccccc2)c1 |  | 10.9 µM (active)
11 | O=C1C=CC(=O)c2ccccc21 |  | 25 µM (active)
12 | OC(Cc1ccccc1Cl)(Cn1cncn1)C1(Cl)CC1 (stereo unspecified) | inactive | 
13 | Oc1ccc(Cc2ccc(O)cc2)cc1 |  | 25 µM (active)

The compounds below were run against guinea pig Leukotriene D4 Receptor (LTD4), CYSLTR1 (gene 100135514) (UniProt Q2NNR5) (assay: NVS_GPCR_gLTD4: NovaScreen (NVS) G Protein-Coupled Receptor Assay for guinea pig Leukotriene D4 Receptor (LTD4) (AID 2283248)).
Sequence of guinea pig Leukotriene D4 Receptor (LTD4), CYSLTR1 (gene 100135514) (Q2NNR5 whole entry, looked up): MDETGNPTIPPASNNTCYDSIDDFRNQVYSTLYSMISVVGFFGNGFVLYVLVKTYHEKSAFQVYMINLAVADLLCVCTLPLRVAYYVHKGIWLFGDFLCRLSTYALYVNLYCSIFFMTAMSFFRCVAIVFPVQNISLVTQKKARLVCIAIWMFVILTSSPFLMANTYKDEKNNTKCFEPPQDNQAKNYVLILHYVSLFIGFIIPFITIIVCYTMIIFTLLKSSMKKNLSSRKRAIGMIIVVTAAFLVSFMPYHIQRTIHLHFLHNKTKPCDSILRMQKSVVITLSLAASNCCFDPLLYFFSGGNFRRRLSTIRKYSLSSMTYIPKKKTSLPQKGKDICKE
Method: NVS_GPCR_gLTD4 is a biochemical, single-readout assay that uses extracted gene-proteins from Guinea pig lung membranes in a tissue-based cell-free assay. Measurements were taken 1 hour after chemical dosing in a 48-well plate.NVS_GPCR_gLTD4 is one of one assay component(s) measured or calculated from the NVS_GPCR_gLTD4 assay. It is designed to make measurements of radioligand binding, a form of binding reporter, as detected with scintillation counting signals by Filter-based radiodetection technology.Data from the assay component NVS_GPCR_gLTD4 was analyzed into 1 assay endpoint. This assay endpoint, NVS_GPCR_gLTD4, was analyzed in the positive analysis fitting direction relative to DMSO as the negative control and baseline of activity. Using a type of binding reporter, loss-of-signal activity can be used to understand changes in the binding as they relate to the gene Cysltr1. Furthermore, this assay endpoint can be referred to as a primary readout, because the performed assay has only produced 1 assay endpoint. To generalize the intended target to other relatable targets, this assay endpoint is annotated to the gpcr intended target family, where the subfamily is rhodopsin-like receptor.
Binding assays used specific radioligands (tritiated, iodinated) with non-radioactive competitive displacement ligands in agonist or antagonist protocols (as indicated) and various reference compounds and inhibitors to titrate specific binding to receptors and transporters. Most enzyme assays (CYPs, kinases, phosphatases, proteases, HDACs) used recombinant protein and specific substrates (fluorescence mostly, some colorimetric and radioactive) and inhibitors, followed by a biochemical separation of substrate and product. All assays for the biochemical HTS were initially run in duplicate at a single concentration (10 uM for CYP450 assays and 25 uM for all others). Assay-chemical combinations meeting a pre-defined threshold (e.g., 30% inhibition and other criteria defined below) were then run in singleton concentration-response format with maximum concentration of 20 uM for CYPs and 50 uM for all others. Each assay was run with positive and negative controls, and concurrent controls on every plate. The follow-up (secondary) screen tested active chemical-pairs in concentration series, as well as a few additional assays not tested in the primary screen, some selected negative inactives, and several cases re-run in the concentration series for confirmatory purposes.

Row | Compound | outcome
14 | CCN(N=O)C(N)=O | inactive
15 | CCOC(=O)CC(=O)CCl | inactive
16 | O=C(O)C1(c2ccc3c(c2)OC[C@H](Cc2ccc(-c4ccccc4)cc2)[C@H]3O)CCCC1 | inactive
17 | CCCCOC(C)=O | inactive

Each compound was assayed against guinea pig Opioid, Kappa 1 Receptor (OpiateK), OPRK1 (gene 100135587) (UniProt P41144) (assay: NVS_GPCR_gOpiateK: NovaScreen (NVS) G Protein-Coupled Receptor Assay for guinea pig Opioid, Kappa 1 Receptor (OpiateK) (AID 2283252);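 note: radioligand displacement from kappa opioid receptor in guinea pig cerebellar membranes; active means reduced radioligand binding relative to DMSO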).
Sequence of guinea pig Opioid, Kappa 1 Receptor (OpiateK), OPRK1 (gene 100135587) (P41144 whole entry, looked up): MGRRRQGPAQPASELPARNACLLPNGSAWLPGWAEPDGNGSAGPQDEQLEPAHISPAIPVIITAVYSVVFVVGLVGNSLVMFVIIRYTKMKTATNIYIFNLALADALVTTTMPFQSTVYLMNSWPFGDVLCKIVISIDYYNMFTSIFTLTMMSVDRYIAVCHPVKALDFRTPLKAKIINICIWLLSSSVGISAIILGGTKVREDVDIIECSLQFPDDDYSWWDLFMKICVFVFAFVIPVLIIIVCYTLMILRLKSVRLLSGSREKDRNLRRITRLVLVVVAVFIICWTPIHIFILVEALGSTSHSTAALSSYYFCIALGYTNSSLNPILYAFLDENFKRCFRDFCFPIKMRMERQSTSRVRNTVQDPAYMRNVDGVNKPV
Method in brief: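 Cell-free tissue prep: guinea pig cerebellar membranes, radioligand displacement, 2 h incubation. Readout: filtration plus scintillation counting. Primary single-point 25 uM duplicate; actives retested in concentration series; DMSO negative control.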

Row | Compound | AC50 | outcome
18 | O=C1C=CC(=O)c2ccccc21 | 37.8 µM (active) | 
19 | O=C1C[C@@H]2OCC=C3CN4CC[C@]56c7ccccc7N1[C@H]5[C@H]2[C@H]3C[C@H]46 |  | inactive
20 | N#CCCC(Br)(C#N)CBr (stereo unspecified) |  | inactive

Each compound was assayed against human Adenosine A1 Receptor (AdoRA1), ADORA1 (gene 134) (UniProt P30542) (assay: NVS_GPCR_hAdoRA1: NovaScreen (NVS) G Protein-Coupled Receptor Assay for human Adenosine A1 Receptor (AdoRA1) (AID 2283254)).
Sequence of human Adenosine A1 Receptor (AdoRA1), ADORA1 (gene 134) (P30542 whole entry, looked up): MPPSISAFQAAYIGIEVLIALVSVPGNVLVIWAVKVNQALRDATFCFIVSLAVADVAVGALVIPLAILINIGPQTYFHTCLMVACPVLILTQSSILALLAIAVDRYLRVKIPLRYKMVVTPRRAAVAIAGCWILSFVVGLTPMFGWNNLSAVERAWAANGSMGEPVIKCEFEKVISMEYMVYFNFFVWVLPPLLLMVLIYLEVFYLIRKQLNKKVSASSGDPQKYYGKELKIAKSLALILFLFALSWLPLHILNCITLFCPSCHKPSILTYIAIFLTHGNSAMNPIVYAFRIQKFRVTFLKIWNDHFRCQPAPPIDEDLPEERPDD
Method in brief: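 Each chemical is first tested twice at 25 uM, actives later in dilution series, against a radioligand bound to human cortex membranes; after 1 h, filter-retained counts are compared with DMSO controls, lower signal indicating displacement.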

Row | Compound | AC50 | outcome
21 | Cc1cc(C(C)(C)c2ccc(O)c(C)c2)ccc1O | 8.39 µM (active) | 
22 | CCCCOC(C)=O |  | inactive
23 | Cc1ccccc1OP(=O)(Oc1ccccc1C)Oc1ccccc1C |  | inactive

The compounds below were run against human Adenosine A2a Receptor (AdoRA2a), ADORA2A (gene 135) (UniProt P29274) (assay: NVS_GPCR_hAdoRA2a: NovaScreen (NVS) G Protein-Coupled Receptor Assay for human Adenosine A2a Receptor (AdoRA2a) (AID 2283256)).
Sequence of human Adenosine A2a Receptor (AdoRA2a), ADORA2A (gene 135) (P29274 whole entry, looked up): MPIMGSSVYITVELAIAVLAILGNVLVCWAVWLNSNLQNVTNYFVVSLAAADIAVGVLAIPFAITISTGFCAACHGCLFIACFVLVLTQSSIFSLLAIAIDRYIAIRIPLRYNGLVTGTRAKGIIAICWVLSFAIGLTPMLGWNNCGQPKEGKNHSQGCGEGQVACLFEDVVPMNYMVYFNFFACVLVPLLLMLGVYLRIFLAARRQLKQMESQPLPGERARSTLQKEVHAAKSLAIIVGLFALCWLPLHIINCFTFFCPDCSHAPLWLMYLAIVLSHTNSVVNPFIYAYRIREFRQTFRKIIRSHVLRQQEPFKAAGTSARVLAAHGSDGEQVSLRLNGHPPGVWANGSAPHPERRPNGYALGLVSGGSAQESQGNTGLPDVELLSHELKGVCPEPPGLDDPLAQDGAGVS
Method: NVS_GPCR_hAdoRA2a is a biochemical, single-readout assay that uses extracted gene-proteins from HEK293 in a cell-free assay. Measurements were taken 1.5 hours after chemical dosing in a 96-well plate.NVS_GPCR_hAdoRA2a is one of one assay component(s) measured or calculated from the NVS_GPCR_hAdoRA2a assay. It is designed to make measurements of radioligand binding, a form of binding reporter, as detected with scintillation counting signals by Filter-based radiodetection technology.Data from the assay component NVS_GPCR_hAdoRA2a was analyzed into 1 assay endpoint. This assay endpoint, NVS_GPCR_hAdoRA2a, was analyzed in the positive analysis fitting direction relative to DMSO as the negative control and baseline of activity. Using a type of binding reporter, loss-of-signal activity can be used to understand changes in the binding as they relate to the gene ADORA2A. Furthermore, this assay endpoint can be referred to as a primary readout, because the performed assay has only produced 1 assay endpoint. To generalize the intended target to other relatable targets, this assay endpoint is annotated to the gpcr intended target family, where the subfamily is rhodopsin-like receptor.
Binding assays used specific radioligands (tritiated, iodinated) with non-radioactive competitive displacement ligands in agonist or antagonist protocols (as indicated) and various reference compounds and inhibitors to titrate specific binding to receptors and transporters. Most enzyme assays (CYPs, kinases, phosphatases, proteases, HDACs) used recombinant protein and specific substrates (fluorescence mostly, some colorimetric and radioactive) and inhibitors, followed by a biochemical separation of substrate and product. All assays for the biochemical HTS were initially run in duplicate at a single concentration (10 uM for CYP450 assays and 25 uM for all others). […] Each assay was run with positive and negative controls, and concurrent controls on every plate. […]

Row | Compound | outcome
24 | Cc1cccc(OP(=O)(Oc2cccc(C)c2)Oc2cccc(C)c2)c1 | inactive
25 | Cc1cc(C(C)(C)c2ccc(O)c(C)c2)ccc1O | inactive
26 | [Cl][Sn]([c]1ccccc1)([c]1ccccc1)[c]1ccccc1 | inactive
